Records with an inconclusive call do not appear. Active and inactive are the calls of the source. The call rests on the fitted dose curve; in most records, active means well fitted inhibition curve with a large enough effect; inconclusive means small, poorly fitted or top-dose-only effect, or effect the other way; inactive means flat fitted curve, though single readings scatter.
experiment: qHTS for Inhibitors of Plasmodium falciparum (CP250) proliferation (AID 504320); settings: P. falciparum CP250 in erythrocytes, SYBR Green DNA, 72 h; series mostly up to 6.7 µM
In short: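 Erythrocytes infected with P. falciparum line (0.3% parasitemia, 2.5% hematocrit final) incubated with compounds 72 h at 37 °C, 5% CO2; SYBR Green lysis buffer added, fluorescence read next day. Normalized to 0.29 uM artemisinin and DMSO.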

Potency, inactive:
C[C@@H]1CC[C@H]2C(=O)N(Cc3ccccc3)C[C@@H](O)CN2[C@@H]1c1cccc(Br)c1, COc1cc2c(c(OC)c1OC)CC(C)=C(C)CC2NC(=O)C(F)(F)F (stereo not given), CC1(O)C(=O)C=C2C=C(c3ccc(C#N)cc3)OC=C2C1=O (stereo not given), COCCN1C(=O)NC(c2ccco2)C(C(=O)OC)=C1C (stereo not given), CC(CCC#N)[N+](=O)[O-] (stereo not given), COC[C@@H](OC(C)=O)[C@H]1OCc2ccccc2[C@H]1C=Cc1ccccc1, COc1ccc(-c2nc3c(c4c2C[C@H](c2ccccc2)OC4)CN(C(=O)Nc2cccc(C#N)c2)CC3)c(C)c1, COc1ccc(COC(=O)NN=C2C[C@@H](O)[C@@H](O)[C@@H]3[C@H]4C(=O)N([C@@H](C)c5ccccc5)C(=O)[C@@H]4CC[C@H]23)cc1, CC1(OC(=O)C2CCCC2)C(=O)C=C2C=C(c3ccsc3)N(C3CC3)C=C2C1=O (stereo not given), CC(C)(C)Nc1oc(-c2ccccc2)nc1-c1ccccc1, COc1ccc(NC2=CC(c3ccccc3)N(c3ccc(OC)cc3)C2=O)cc1 (stereo not given), C[C@H]1[C@H](N=[N+]=[N-])[C@H](O)CCO[C@@H]1c1ccccc1, COC(=O)[C@H](Cc1ccccc1)NC(=O)O[C@@H]1C(=O)c2cc(OC)ccc2O[C@H]1c1ccc(OC)c(Br)c1, CC#CCN1c2ccccc2[C@]23CCC(=O)N(Cc4cccc(C(F)(F)F)c4)C2=NC(C(=O)OC)=C(C(=O)OC)[C@H]13, COC1=C[C@H](C(=O)NCc2ccc(Br)cc2)[C@H](C)[C@@H](c2ccccc2)CC1=O

Reference: PubChem BioAssay (NCATS)
